In all, about 110,000 compounds were measured (“z-score”: median about -0.1, highest 2% from about 2 on). What follows is part of a selection rich in the highest values, with near analogues and random picks from the rest. The source made the active and inactive calls.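 Rule for the calls: active = z-score in the third read window above 3 or below -3; inactive = the rest.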

Chain of Metabotropic glutamate receptor 8 (Rattus norvegicus) (P70579 whole entry, looked up): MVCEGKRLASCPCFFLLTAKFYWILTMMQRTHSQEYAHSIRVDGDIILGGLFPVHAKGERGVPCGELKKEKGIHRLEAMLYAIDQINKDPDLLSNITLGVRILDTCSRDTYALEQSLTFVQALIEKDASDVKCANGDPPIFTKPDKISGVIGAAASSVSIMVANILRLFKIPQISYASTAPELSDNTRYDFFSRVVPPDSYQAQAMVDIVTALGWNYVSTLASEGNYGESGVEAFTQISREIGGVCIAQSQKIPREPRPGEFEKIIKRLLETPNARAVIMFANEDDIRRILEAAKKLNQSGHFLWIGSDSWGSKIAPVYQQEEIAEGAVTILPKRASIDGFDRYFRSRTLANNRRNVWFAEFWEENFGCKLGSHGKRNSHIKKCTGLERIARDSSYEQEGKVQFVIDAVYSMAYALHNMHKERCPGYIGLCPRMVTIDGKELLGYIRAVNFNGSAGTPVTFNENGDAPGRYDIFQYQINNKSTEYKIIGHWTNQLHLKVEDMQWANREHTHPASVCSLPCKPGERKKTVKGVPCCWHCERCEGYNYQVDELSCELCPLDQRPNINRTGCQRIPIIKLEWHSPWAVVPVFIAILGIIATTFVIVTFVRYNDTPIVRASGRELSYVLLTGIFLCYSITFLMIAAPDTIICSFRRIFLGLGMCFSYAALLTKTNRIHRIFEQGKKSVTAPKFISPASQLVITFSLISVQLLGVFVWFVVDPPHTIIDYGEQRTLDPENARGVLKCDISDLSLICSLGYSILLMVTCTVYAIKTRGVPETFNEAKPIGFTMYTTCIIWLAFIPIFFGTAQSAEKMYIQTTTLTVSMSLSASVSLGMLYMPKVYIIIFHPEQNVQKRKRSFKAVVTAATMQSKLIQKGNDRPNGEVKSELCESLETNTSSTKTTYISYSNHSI

The experiment has as its target Metabotropic glutamate receptor 8 (Rattus norvegicus) (UniProt P70579). As to the kind of experiment: rat mGluR8 modulators via GIRK flux, primary screen, cell-based, thallium flux, HTS (AID 488969). The conditions noted are these: HEK293 rat mGluR8, GIRK (G protein-gated inwardly rectifying potassium channel) thallium flux, FluoZin2; at 10 µM; stronger effect = higher value; submaximal glutamate (EC20) added with thallium.
In the case of `CCOC(=O)Cc1csc(NC(=S)NC(=O)c2ccccc2C)n1`, the z-score is 9.08 (active).
For `CN1CCN(c2ccccc2NC(=O)c2ccc(-c3cccc([N+](=O)[O-])c3)o2)CC1`, the z-score came out at -0.00188.
As to `O=C(Nc1nc2ccc(Cl)cc2s1)c1ccco1`, the z-score came to -0.371.
To `CN(CCC#N)C(=S)Nc1ccc(Oc2ccccc2)cc1` belongs -0.139; to `COc1ccc(CNC(=O)Cc2c(C(=O)O)[nH]c3ccccc23)cc1`, -0.136; to `Cc1ccccc1-c1nc(CN2CCC(C(=O)NCCCN3CCOCC3)CC2)c(C)o1`, -0.636.
`O=C(Cn1c(=O)n(-c2ccccc2)c(=O)c2sccc21)N1CCCC1` had a z-score of -0.24.
For the compound `CC(=O)NC(=S)Nc1ccc(-c2nc3ccc(C)cc3s2)cc1`, the z-score was determined as 0.23.
Compound `CC(=O)Nc1cc2c(cc1NC(=O)Cn1nc(-c3ccccc3F)ccc1=O)OCCO2` returned a z-score of -0.0689.
For `Cc1ccc2nsnc2c1NC(=O)c1ccc2c(c1)OCCO2`, the z-score was -0.679.
The same measure for `N#Cc1cn(-c2ccccc2)nc1-c1ccco1`: -0.0798; for `CCOC(=O)c1c(NC(=S)Nc2ccccc2)sc2c1CC(C)(C)SC2`: -0.0674.
Consider `CCOc1ccccc1OCCCCCc1c(C)n[nH]c1C`, for which the z-score is 3.05 (active).
Turning to `CCS(=O)(=O)Nc1ccc(-c2nnc(SCC(=O)c3ccc(NC(C)=O)c(OC)c3)o2)cc1`, the z-score was 4.64 (active).
Regarding `O=C1c2ccccc2CC1(Cc1ccccc1)Cc1ccccc1`, the z-score was -0.201.
To `O=C(O)COc1ccc(/C=N/n2c(COc3ccccc3)nc3ccccc3c2=O)cc1` belongs -0.124; to `CCN=c1scc(-c2ccco2)n1/N=C/c1ccc(OC)c(O)c1`, 0.709.
In the case of `C=COCCNC(=O)Nc1ccc(Cl)c(Cl)c1`, the z-score is 3.37 (active).
With `O=C(Cn1cc(C(=O)c2cccs2)c2ccccc21)NC1CCCCC1`, the z-score came out at -2.37.
To `CCOC(=O)c1c(NC(=S)NCCc2ccccc2)sc2c1CC(C(C)C)OC2` (stereo not given) belongs 3.42 (active); to `COc1cc(Nc2nc3ccccc3n3nnnc23)cc(OC)c1OC`, -0.0435.
`COc1ccc(Cl)cc1N(CC(=O)Nc1ccccc1SC)S(C)(=O)=O`: the z-score was 0.203.
The compound `COC(=O)c1oc2ccc(Br)cc2c1NC(=O)CN1CCN(C)CC1` showed a z-score of 2.22.
Compound `Cc1ccc(C(=O)N(Nc2nc3ccccc3s2)C(=O)c2ccc(C)cc2)cc1` registered a z-score of 0.0589.
The same measure for `O=C(Cc1ccccc1)Nc1nc2ccccc2s1`: 0.548.
The same measure for `CCOC(=O)c1nnn(CC(=O)Nc2cccc(Cl)c2C)c1C(=O)OCC`: 2.12; for `CCN(C(=O)CSc1nc2ccccc2n1CCc1ccccc1)C1CCS(=O)(=O)C1` (stereo not given): 3.88 (active); for `O=C1CCCc2c1cc(C(=O)NC1CCSC1=O)c(=O)n2-c1ccccc1` (stereo not given): -0.276.
In turn, `CCCCCCC1CC(CSc2ncn[nH]2)OC1=O` (stereo not given) had a z-score of -0.0128.
To `Cc1sc(-n2c(C)cc(/C=C3\SC(=S)NC3=O)c2C)c(C#N)c1C` belongs 2.26; to `NC(=O)C1CCCN(C(=O)Nc2cccc3ccccc23)C1` (stereo not given), 0.107.
On to `CCCCN(CCCNC(=O)C1CCN(S(=O)(=O)N2CCOCC2)CC1)c1ccccc1`, for which the z-score was -1.17.
The same measure for `Oc1ccc(/C=N/N=C(c2ccccc2)c2ccccc2)c(O)c1O`: -0.213.
The same measure for `COc1ccccc1NC(=O)C(Sc1ccccc1)c1ccccc1` (stereo not given): 0.792.
To `CCC1CCCCN1c1cc(C)nc2cc(-c3cccc(C)c3)nn12` (stereo not given) belongs -0.0418; to `Cc1sc2ncnc(SCC(=O)NCC(C)C)c2c1C`, -0.208.
`CCC(=O)Nc1ccc(C(=O)CSc2nnc(CNc3ccc(Cl)cc3)o2)cc1OC`: the z-score is -0.38.
As to `COc1ccc(-c2csc(NC(=O)CN3C(=O)CCC3=O)n2)cc1OC`, the z-score was -0.147.
For `CCc1nnc(NC(=O)c2ccc(S(=O)(=O)N3CCCc4ccccc43)cc2)o1`, the z-score is 0.372.
With `O=C(Nc1ncc2c(n1)-c1ccccc1CC2)c1ccccc1`, the z-score is -0.277.
In turn, `COc1ccc(OC)c(C(=O)CSc2nc3cccnc3n2C)c1` came in with a z-score of 0.718.
To `CN(C)c1nc(N)nc(CSc2n[nH]c(-c3ccccc3)n2)n1` belongs -0.00289; to `O=C1C(=O)N(CCO)C(c2ccccc2)/C1=C(\O)c1ccccc1` (stereo not given), -0.284.
The same measure for `CC1CCc2nn(CC(=O)NCCCN3CCOCC3)cc2C1` (stereo not given): -0.0438; for `O=Cc1cn(-c2ccccc2)nc1-c1ccc2c(c1)OCCO2`: -1.11.
`CC(=O)Nc1cccc(C(=O)OC(C(=O)c2ccc(C)cc2)c2ccccc2)c1` (stereo not given) came in with a z-score of 0.508.
To `Fc1cccc(NC(=S)Nc2ccc(Br)cc2)c1` belongs 0.843.
To `CC1CCCC(NC(=S)NC(=O)c2ccccc2Br)C1C` (stereo not given) belongs 2.91.
The same measure for `COc1cccc(C(=O)N2CCN(S(=O)(=O)Cc3ccccc3)CC2)c1OC`: 1.15; for `COc1ccc(CCn2nnnc2C(c2ccc(C)cc2)N2CCN(C)CC2)cc1OC` (stereo not given): 0.0408.
`CCOc1cc(C)c(S(=O)(=O)Nc2ccc(F)cc2)cc1C` displayed a z-score of 0.564.
The same measure for `CS(=O)(=O)N(CC(=O)N1CCN(c2ccccc2)CC1)c1cc(C(F)(F)F)ccc1Cl`: -0.525; for `COC(=O)c1sc(NC(=O)COc2cccc(C)c2)nc1C`: -0.0129; for `Cc1ccc(NC(=O)c2sc3nc4c(c(-c5ccco5)c3c2N)CCC4)cc1`: -0.382.
For the compound `CCOc1ccc2nc(NC(=O)CS(=O)(=O)c3ccc(C)cc3)sc2c1`, the z-score is -0.503.
The same measure for `N=c1c(C(=O)NCc2ccco2)cc2c(=O)n3ccccc3nc2n1CCc1ccccc1`: 4.11 (active); for `Cc1cccc(/C=c2\s/c(=C\C(=O)C(C)(C)C)[nH]c2=O)c1`: 9.35 (active).
The same measure for `CC(C)Cn1c(=O)c(C(=O)N/N=C/c2cccc(F)c2)c(O)c2ccccc21`: 0.163; for `CCCOc1ccc(C(=O)NC(=S)Nc2nc(C)c(C(=O)N(C)C)s2)cc1`: 0.54; for `CCN1CCN(C(=O)c2ccc3c(=O)n(C4CCCC4)c(=S)[nH]c3c2)CC1`: 5.09 (active).
To `Cc1cccc(CC2CC(=O)N(c3ncccn3)C2=O)c1` (stereo not given) belongs -0.533; to `S=C1NCCc2ccc(Cl)cc2C1c1ccccc1` (stereo not given), -0.00171; to `Cc1ccccc1-n1c(C)nnc1SCc1cc(=O)oc2ccc3ccccc3c12`, 0.0722.
On to `Cc1nn2c(NCCCN3CCOCC3)c3c(nc2c1-c1ccccc1)CCC3`, for which the z-score was found to be -0.0116.
`C=CCn1c(SCn2nnc3ccccc3c2=O)nnc1-c1ccc(Br)cc1` showed a z-score of 0.482.
As for `CCN(CC)C(=O)CSc1nnc(-c2ccccc2)c(-c2ccccc2)n1`, the z-score is -0.489.
The same measure for `Oc1c(/C=N/c2ncn[nH]2)ccc2ccccc12`: 0.0888.
Compound `O=C(CSc1ncnc2ccccc12)N1CCN(c2ccccc2)CC1` returned a z-score of -0.0217.
The same measure for `Cc1ccc(NS(=O)(=O)c2cccc(C(=O)N/N=C/c3c(C)nn(-c4ccccc4)c3N3CCCC3)c2)c(C)c1`: -0.38; for `CCn1c(-c2c[nH]c3ccccc23)n[nH]c1=S`: -0.0356.
The compound `CCOC(=O)c1oc2ccc(OC)cc2c1NC(=O)CN1CCN(C)CC1` displayed a z-score of 0.148.
Consider `O=c1[nH]c2cccnc2n1Cc1ccco1`, for which the z-score was 0.26.
The same measure for `Nc1ccc(SC(F)(F)F)cc1C(=O)c1ccccc1`: -0.00154; for `CCCC(=O)Nc1ccc(NC(=O)C23CC4CC(CC(C4)C2)C3)cn1`: 5.76 (active).
The compound `Fc1ccc(Cn2nnnc2CN2CCN(C3CCCCC3)CC2)cc1` displayed a z-score of 0.354.
The same measure for `CC(=O)c1cn(CC(=O)NCc2ccco2)c2ccccc12`: -0.774.
Take `CCNC(=S)NNC(=O)c1ccccc1Cl`: the z-score was -0.211.
As for `Cc1cc(/C([O-])=C(/C(=S)Nc2ccc(F)cc2)[n+]2ccccc2)c(C)n1-c1ccc(F)cc1`, the z-score is -0.454.
The same measure for `Nn1c(SCc2cccc3ccccc23)nnc1-c1ccco1`: 0.217; for `O=C(NC(=S)NCCc1ccccc1)c1ccco1`: 13 (active); for `Cc1ccc(S(=O)(=O)N2CCOCC2)cc1NC(=O)Cn1ccsc1=N`: 0.262.
Take `COc1ccc(C(=O)N(NC(=O)Oc2ccccc2)C(C)(C)C)cc1`: the z-score was 0.485.
The same measure for `COc1ccc(NC(=O)CN2CCCCC2)cc1`: 0.473.
With `N#Cc1cc2c(nc1SCc1ccccc1)CCC2`, the z-score amounted to 0.359.
To `CC(C)OCCCNC(=O)C(C)Oc1ccccc1` (stereo not given) belongs -0.305; to `Cc1cccc(NC(=S)N/N=C/c2c[nH]c3ccccc23)c1`, -0.0914; to `N#CC1(Cc2ccccc2)c2ccccc2C=CN1C(=O)c1ccccc1` (stereo not given), -0.211.
To `O=C(CCn1nc(-c2ccccc2)c2ccccc2c1=O)NCC1CCCO1` (stereo not given) belongs -0.116; to `CCCn1c(N)c(C(=S)NC(=O)C2CC2)c(=O)n(C)c1=O`, 0.941; to `COCCn1c(CN2CCN(c3ccc(OC)cc3)CC2)nc2c1c(=O)n(C)c(=O)n2C`, -0.219.
On to `CCN1CCCC1CNC(=O)C1CCN(Cc2nc(-c3cccc(Br)c3)oc2C)CC1` (stereo not given), for which the z-score is 4.3 (active).
In turn, `CC1CN(S(=O)(=O)c2ccc(C(=O)Nc3nnc(-c4ccc5c(c4)CCCC5)o3)cc2)CC(C)O1` (stereo not given) yielded a z-score of 2.42.
In the case of `Cc1ccc(S(=O)(=O)N2CCN(c3ccc4nnc(-c5ccccc5)n4n3)CC2)cc1`, the z-score is -0.183.
In the case of `Cc1cc(N2CCOCC2)nc2ccccc12`, the z-score was determined as -0.0968.
The same measure for `Cc1nnc(SCC(=O)NCc2ccco2)n1-c1ccccc1`: -0.0052; for `Fc1ccc(C(c2nnnn2Cc2cccs2)N2CCN(C3CCCC3)CC2)cc1` (stereo not given): 1.73; for `CCC/C(=N/NC(=O)c1csc(C)c1C)c1ccc(Cl)s1`: 5.92 (active).
To `CC(/C=N/NC(=O)c1ccncc1)=C\c1ccc(C(C)C)cc1` belongs -0.0873; to `CCN(CC)CCCNC(=O)c1cc(-c2ccc(Cl)c(Cl)c2)on1`, 5.37 (active).
To `O=C(NNC(=O)c1sc2ccccc2c1Cl)Nc1ccc(Cl)cc1` belongs -0.0174; to `Cc1c(N(C)C)nc2ccccc2c1N`, 2.03.
Compound `CCNC(=O)CC1SC(=Nc2cccc(Cl)c2C)N(C)C1=O` (stereo not given) displayed a z-score of 0.271.
The same measure for `S=c1nc(-c2ccc(Br)cc2)oc2c1CCCC2`: 4.2 (active); for `COC(=O)c1cccc(NC(=S)NCc2ccc(Cl)cc2)c1`: 0.53.
Compound `Cc1ccc(/C([O-])=C(/C(=S)NCc2ccco2)[n+]2ccccc2)cc1` showed a z-score of -0.112.
To `CC(C)(C)NC(=O)C(=O)NNC(=O)c1ccccc1` belongs 1.57; to `CN(CP(=O)(O)CN(C)S(C)(=O)=O)S(C)(=O)=O`, 0.00353.
The compound `COc1ccc(/C=C2\CCOC2=O)cc1` had a z-score of 0.296.
To `Cc1cc2nc(-c3ccco3)cc(C(F)(F)F)n2n1` belongs 0.0437; to `CCCCN(CCCC)C(=S)NC(=O)C(C)(C)C`, 5.35 (active).

Source of the values: PubChem BioAssay AID488969 (Vanderbilt High Throughput Screening Facility, 2010).
